Unmarked numbers belong to inactive results. Inconclusive results are not listed. Where a call stands in place of a potency, no number is given. Activity calls are given as the source filed them. Calls come from the whole dose curve; as a rule, active = well fitted curve in the direction sought with a large enough effect; inconclusive = small, poorly fitted or top-dose-only effect, or another doubt; inactive = no such curve, though single readings can be large; an effect the other way counts as inactive or inconclusive.
What was measured:
[1] = molecular target: Cytochrome P450 2D6 (Homo sapiens) (UniProt P10635); assay: qHTS Assay for Inhibitors and Substrates of Cytochrome P450 2D6 (AID 891); note: nearly all actives have a fitted effect of over 60% in size; note: potency is the fitted concentration of half-maximal effect;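 for activity change, negative = inhibition: luciferin methyl ether substrate demethylated by CYP2D6 with NADPH regeneration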
Summary of the method: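 Human CYP2D6 (5 nM) with 30 uM Luciferin-ME EGE (at Km) in 100 mM KPO4, compound preincubated 10 min, then NADPH regeneration system for 60 min at room temperature. Luciferin read by luminescence; normalized to 1.43 uM quinidine.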

[2] = molecular target: Cytochrome P450 3A4 (Homo sapiens) (UniProt P08684); assay: qHTS Assay for Activators of Cytochrome P450 3A4 (AID 885); note: nearly all actives have a fitted effect of over 65% in size
Summary of the method: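 Human CYP3A4 (20 nM) with Luciferin-PPXE at 25 uM (its KM) in 200 mM KPO4; 10 min compound preincubation, then NADPH regeneration and 60 min reaction at RT. Luciferin read by luminescence; normalized to 57 uM ketoconazole full inhibition.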

[3] = molecular target: Cytochrome P450 2C19 (Homo sapiens) (UniProt P33261); assay: qHTS Assay for Inhibitors and Substrates of Cytochrome P450 2C19 (AID 899); note: nearly all actives have a fitted effect of over 60% in size
Summary of the method: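 5 nM human CYP2C19 with 10uM Luciferin-H EGE (at KM) in 50mM KPO4, compound preincubated 10 min at 37C, then NADPH regeneration for 60 min at 37C. Luciferin read by luminescence after detection reagent; normalized to 57uM ketoconazole as full inhibition.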

[4] = molecular target: Alpha-galactosidase (Coffea arabica) (UniProt Q42656); assay: Counterscreen for Glucocerebrosidase Inhibitors: qHTS Assay for Coffee Bean alpha-Galactosidase at pH 4.5 (AID 957); note: series mostly up to about 77 µM
Summary of the method: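 Coffee bean enzyme (2 nM) with 80 uM 4-methylumbelliferyl alpha-D-galactopyranoside in 50 mM citric acid, 0.005% Tween-20, pH 4.5, 20 min at room temperature; compounds 0.7 nM–77 uM. Stopped at pH 10, fluorescence 365/440 nm; AC50 from Hill fits.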

[5] = molecular target: Alpha-galactosidase (Coffea arabica) (UniProt Q42656); assay: Counterscreen for Glucocerebrosidase Inhibitors: qHTS Assay for Coffee Bean alpha-Galactosidase at pH 5.9 (AID 998)
Summary of the method: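 Green coffee bean enzyme (2 nM) with 4-methylumbelliferyl alpha-D-galactopyranoside (80 uM) in 50 mM citric acid, 0.005% Tween-20, pH 5.9, 20 min at room temperature; compounds 0.7 nM–77 uM. Stopped at pH 10, fluorescence Ex365/Em440; Hill-fit AC50.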

[6] = molecular target: Muscarinic acetylcholine receptor M1 (Rattus norvegicus) (UniProt P08482); assay: qHTS Assay for Antagonists of Acetylcholine Muscarinic M1 Receptor: Measurement of IP-One Response (AID 944); note: potency is the fitted concentration of half-maximal effect; nearly all actives have a fitted effect of over 75% in size
Summary of the method: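 CHO cells stably expressing rat M1, pretreated 10 min with compound, then stimulated 30 min with carbachol at EC80 (200 nM) in LiCl-containing buffer pH 7.4; IP1 accumulation read by HTRF competition (665/620 nm).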

Sequence of Alpha-galactosidase (Coffea arabica) (Q42656 whole entry, looked up): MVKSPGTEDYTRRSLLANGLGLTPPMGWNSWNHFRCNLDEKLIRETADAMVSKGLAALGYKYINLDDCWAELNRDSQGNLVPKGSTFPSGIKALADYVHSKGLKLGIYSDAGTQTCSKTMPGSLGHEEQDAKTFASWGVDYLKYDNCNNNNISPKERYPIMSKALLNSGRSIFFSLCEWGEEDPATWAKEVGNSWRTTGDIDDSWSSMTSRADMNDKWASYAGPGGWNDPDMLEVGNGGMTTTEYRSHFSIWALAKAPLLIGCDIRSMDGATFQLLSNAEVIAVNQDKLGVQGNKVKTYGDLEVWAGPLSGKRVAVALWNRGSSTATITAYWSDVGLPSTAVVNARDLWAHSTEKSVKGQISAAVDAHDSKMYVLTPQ
Sequence of Cytochrome P450 3A4 (Homo sapiens) (P08684 whole entry, looked up): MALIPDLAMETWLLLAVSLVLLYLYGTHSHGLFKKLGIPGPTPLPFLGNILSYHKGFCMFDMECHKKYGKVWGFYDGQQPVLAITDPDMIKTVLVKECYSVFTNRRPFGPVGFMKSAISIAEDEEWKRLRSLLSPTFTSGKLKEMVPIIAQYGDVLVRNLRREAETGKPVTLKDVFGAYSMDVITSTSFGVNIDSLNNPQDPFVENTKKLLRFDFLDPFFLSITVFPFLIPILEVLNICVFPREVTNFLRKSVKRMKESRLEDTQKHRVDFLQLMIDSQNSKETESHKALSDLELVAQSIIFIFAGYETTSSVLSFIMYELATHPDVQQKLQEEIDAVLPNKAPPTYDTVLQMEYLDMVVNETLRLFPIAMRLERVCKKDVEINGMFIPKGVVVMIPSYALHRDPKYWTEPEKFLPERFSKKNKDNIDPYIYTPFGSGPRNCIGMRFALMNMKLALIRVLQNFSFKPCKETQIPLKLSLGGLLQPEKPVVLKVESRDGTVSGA
Sequence of Cytochrome P450 2D6 (Homo sapiens) (P10635 whole entry, looked up): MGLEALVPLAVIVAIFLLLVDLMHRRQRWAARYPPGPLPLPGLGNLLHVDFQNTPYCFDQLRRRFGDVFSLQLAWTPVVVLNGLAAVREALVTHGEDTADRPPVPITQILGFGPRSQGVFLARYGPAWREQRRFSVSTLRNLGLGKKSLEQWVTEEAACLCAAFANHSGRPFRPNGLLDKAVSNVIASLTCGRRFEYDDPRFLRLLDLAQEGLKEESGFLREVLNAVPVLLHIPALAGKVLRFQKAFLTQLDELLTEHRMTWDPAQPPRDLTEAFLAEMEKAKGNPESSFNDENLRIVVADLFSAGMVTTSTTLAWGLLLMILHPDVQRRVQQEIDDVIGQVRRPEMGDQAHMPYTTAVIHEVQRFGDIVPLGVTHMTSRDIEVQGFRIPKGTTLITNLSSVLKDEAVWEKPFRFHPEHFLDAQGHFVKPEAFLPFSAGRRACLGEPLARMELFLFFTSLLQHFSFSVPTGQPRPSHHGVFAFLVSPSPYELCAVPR
Sequence of Cytochrome P450 2C19 (Homo sapiens) (P33261 whole entry, looked up): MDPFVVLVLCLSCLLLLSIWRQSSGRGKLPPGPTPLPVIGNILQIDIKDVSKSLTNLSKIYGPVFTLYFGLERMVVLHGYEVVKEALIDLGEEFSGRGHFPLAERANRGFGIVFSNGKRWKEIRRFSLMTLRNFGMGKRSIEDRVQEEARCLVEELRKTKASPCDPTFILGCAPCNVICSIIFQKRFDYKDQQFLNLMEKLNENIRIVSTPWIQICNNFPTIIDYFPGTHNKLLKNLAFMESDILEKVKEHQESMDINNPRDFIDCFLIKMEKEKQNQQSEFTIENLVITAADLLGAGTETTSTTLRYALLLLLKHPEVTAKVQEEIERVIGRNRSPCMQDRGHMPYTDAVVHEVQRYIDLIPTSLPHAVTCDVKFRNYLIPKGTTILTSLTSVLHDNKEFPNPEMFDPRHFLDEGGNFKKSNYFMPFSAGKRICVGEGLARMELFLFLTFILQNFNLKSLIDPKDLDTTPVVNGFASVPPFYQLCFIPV
Sequence of Muscarinic acetylcholine receptor M1 (Rattus norvegicus) (P08482 whole entry, looked up): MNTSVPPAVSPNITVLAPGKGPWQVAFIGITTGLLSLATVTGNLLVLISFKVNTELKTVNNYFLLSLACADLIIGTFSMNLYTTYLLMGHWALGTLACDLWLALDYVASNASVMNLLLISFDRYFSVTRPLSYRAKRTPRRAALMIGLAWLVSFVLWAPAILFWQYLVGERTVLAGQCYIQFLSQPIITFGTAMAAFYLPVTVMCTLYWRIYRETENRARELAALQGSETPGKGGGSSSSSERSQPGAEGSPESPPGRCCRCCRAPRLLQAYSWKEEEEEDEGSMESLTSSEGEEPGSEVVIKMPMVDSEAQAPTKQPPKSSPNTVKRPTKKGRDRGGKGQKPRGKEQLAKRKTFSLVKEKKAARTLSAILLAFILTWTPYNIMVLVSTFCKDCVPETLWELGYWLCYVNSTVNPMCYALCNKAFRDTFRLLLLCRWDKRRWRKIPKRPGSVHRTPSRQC

Structure (SMILES): CCN1CCC[C@@H](OC(=O)C(c2ccccc2)c2ccccc2)C1
- Potency [1]: 1580 nM (active)

Structure (SMILES): CCCCCCCC/C=C\CCCCCCCC(N)=O
- Potency [2]: inactive

Structure (SMILES): [O-]/[N+](=N\O)c1ccccc1
- Potency [2]: inactive

Structure (SMILES): CCC(=O)OC1CCC2C3CCc4cc(O)ccc4C3CC[C@]12C (some centres undefined)
- Potency [2]: inactive

Structure (SMILES): CC(C)CCC[C@@H](C)[C@@H]1CC[C@@H]2[C@H]3CC[C@H]4C[C@@H](N)CC[C@@]4(C)[C@@H]3CC[C@]21C
- activity change, negative = inhibition [1]: 11% [at 11.4 µM]
- activity, negative = inhibition [3]: 61.6% [at 11.4 µM]

Structure (SMILES): CN1[C@H](CC(=O)c2ccccc2)CCC[C@H]1C[C@@H](O)c1ccccc1
- Potency [1]: 10 nM (active)

Structure (SMILES): N#CC(=C(/N)Sc1ccccc1N)/C(C#N)=C(/N)Sc1ccccc1N
- Potency [1]: 20 nM (active)
- outcome [4]: inactive
- outcome [5]: inactive

Structure (SMILES): CC(C)=CCC1=C(O)c2ccccc2C(=O)C1=O
- Potency [2]: inactive

Structure (SMILES): O[C@@H](c1cc(-c2ccccc2)nc2c1ccc1ccccc12)[C@@H]1CCCCN1
- Potency [1]: 3160 nM (active)

Structure (SMILES): CCCN1[C@H](C(=O)OC)C[C@@H]2CC[C@@H](O)C[C@@H]21
- Potency [2]: inactive

Structure (SMILES): BrC1C(Br)C(Br)C(Br)C(Br)C1Br (centres undefined)
- Potency [2]: inactive

Structure (SMILES): C[C@]12CCC3c4ccc(OC(=O)c5ccccc5)cc4CCC3C1CCC2=O (some centres undefined)
- Potency [2]: inactive

Structure (SMILES): O=C1OC(=O)[C@@H]2[C@@H]1[C@@H]1CC[C@H]2O1
- Potency [1]: inactive
- outcome [4]: inactive
- outcome [5]: inactive

Structure (SMILES): CC1(C)C2(Cl)C(Cl)C(Cl)C(Cl)(C(Cl)Cl)C1(Cl)C2Cl (centres undefined)
- Potency [2]: inactive

Structure (SMILES): C=C(Br)CN(C)CC(=C)Br
- activity, negative = inhibition [3]: 46.7% [at 11.4 µM]

Structure (SMILES): c1ccc2c(c1)-c1ccccc1C2N1CC2CCC(CC2)C1
- Potency [1]: 3980 nM (active)

Structure (SMILES): Clc1ccc(C(c2ccc(Cl)cc2)n2cc[n+](C[C@@H](OCc3ccc(Cl)cc3Cl)c3ccc(Cl)cc3Cl)c2)cc1
- Potency [2]: inactive
- Potency [1]: 39.8 nM (active)
- Potency [6]: 14100 nM (active)
- outcome [4]: inactive
- outcome [5]: inactive

Structure (SMILES): C[C@@H](COc1ccccc1)N(CCCl)Cc1ccccc1
- Potency [1]: 1580 nM (active)
- outcome [4]: inactive
- outcome [5]: inactive
